The list is not random: actives were taken first. Their share in the collection is about 3.8%.
PrP UTR inh: inhibition of PrP 5' UTR reporter expression; cell-based PrP 5' UTR mRNA reporter, plate reader; inhibition, % (no concentration beside the values); 340,000 tested, 0.35% active; AID 488862; in the data active = inhibition above about 52%
PrPC TRFRET: reduces human prion protein on the cell surface; P04156; cell surface PrPC, TR-FRET read-out; inhibition, % at 13.8 µM; 370,000 tested, 0.43% active; AID 720596; in the data active = inhibition above about 24%
Y pestis TopoI: Y. pestis Topo-I inhibition via cleavage products; Y. pestis Topo-I cleavage product accumulation, plate reader; activity, % at 10 µM; 360,000 tested, 0.064% active; AID 504884; in the data active = activity above about 50%, passing the limit was not always enough
GDH-TPI counter-1: inhibits GDH-TPI coupling enzymes, artifact for Mtb FBA screen; GDH-TPI coupled enzyme counterscreen, NADH absorbance; inhibition, % at 4.8 µM; 360,000 tested, 1.2% active; in the data active = inhibition above about 30%
Mtb hypoxia inh: Mtb hypoxia fluorescent reporter inhibition; 300,000 tested, 0.1% active; fluorescence inhibition, % (test concentration not listed); M. tuberculosis hypoxia-regulated fluorescent reporter, fluorescence; in the data active = fluorescence inhibition mostly above about 23%, no sharp cut-off; inactive = mostly below about 17%
Mtb FBA inh: Mtb fructose-bisphosphate aldolase inhibition | P9WQA3 | purified M. tuberculosis FBA, fluorescence read-out | inhibition, % at 1 µM | 360,000 tested, 2.3% active | AID 588726
Target sequence (P9WQA3 whole entry, looked up): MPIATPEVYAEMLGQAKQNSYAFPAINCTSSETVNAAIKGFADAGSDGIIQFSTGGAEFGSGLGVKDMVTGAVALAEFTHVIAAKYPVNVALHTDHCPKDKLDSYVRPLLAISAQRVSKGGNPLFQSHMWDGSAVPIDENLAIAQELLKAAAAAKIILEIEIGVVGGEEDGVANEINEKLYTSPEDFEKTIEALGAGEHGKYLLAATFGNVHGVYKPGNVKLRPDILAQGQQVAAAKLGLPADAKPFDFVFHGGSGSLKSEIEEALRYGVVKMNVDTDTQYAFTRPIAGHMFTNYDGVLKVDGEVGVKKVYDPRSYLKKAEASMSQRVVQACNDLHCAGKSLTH
Mtb FBA confirm: Mtb FBA inhibition, confirmed | purified M. tuberculosis FBA, fluorescence read-out | inhibition, % at 1 µM | shares compounds with Mtb FBA inh | 5,600 tested, 78% active
GDH-TPI counter-2: inhibits GDH-TPI coupling enzymes, flagging Mtb FBA hits. 5,600 tested, 81% active. AID 652141. shares compounds with Mtb FBA inh. GDH-TPI coupled enzyme counterscreen, fluorescence. inhibition, % at 1 µM; in the data active = inhibition above about 10%
GDH-TPI DR: GDH-TPI dose response counter-screen for Mtb FBA. IC50, µM. GDH-TPI coupled enzyme assay, fluorescence, artifact counterscreen. shares compounds with Mtb FBA inh. 170 tested, 79% active; call rule not given here
Numbers stand for hits; ! = not active in a repeat. Cut-off read from the data, not from the text of the source, unless noted: active = inhibition above about 27%; inactive = the rest.

For O=C(COC(=O)c1cc(-c2cccs2)nc2ccccc12)NC1CCS(=O)(=O)C1 (stereo unspecified) the results were PrP UTR inh inactive, PrPC TRFRET inactive, Y pestis TopoI inactive, GDH-TPI counter-1 inactive, Mtb hypoxia inh inactive, Mtb FBA inh 48, Mtb FBA confirm 44 and GDH-TPI counter-2 29.
`Cc1ccc(CS(=O)(=O)c2ncc(Cl)c(C(=O)Nc3ccc(OC(F)F)cc3)n2)cc1` gave PrP UTR inh inactive, PrPC TRFRET inactive, Y pestis TopoI inactive, GDH-TPI counter-1 inactive and Mtb FBA inh inactive.
`CC1=NNC(=O)C1CCC(=O)NN=Cc1ccccc1[N+](=O)[O-]` (stereo unspecified) gave Mtb hypoxia inh inactive.
Screening COc1ccc(-c2cn3cc(C)ccc3n2)cc1Br returned PrP UTR inh inactive, PrPC TRFRET inactive, Y pestis TopoI inactive, GDH-TPI counter-1 inactive, Mtb hypoxia inh inactive, Mtb FBA inh 30.0, Mtb FBA confirm 130.0 and GDH-TPI counter-2 109.3.
Cc1ccc(CC(=O)NCCCn2ccnc2)cc1 was read as PrP UTR inh inactive, PrPC TRFRET inactive, Y pestis TopoI inactive, GDH-TPI counter-1 inactive, Mtb hypoxia inh inactive and Mtb FBA inh inactive.
For CCN(CC(=O)Nc1c(F)cccc1F)C(=O)COc1ccc2c(C)cc(=O)oc2c1 the results were PrP UTR inh inactive, PrPC TRFRET inactive, Y pestis TopoI inactive, GDH-TPI counter-1 inactive, Mtb hypoxia inh inactive, Mtb FBA inh 29.9, Mtb FBA confirm 123.4 and GDH-TPI counter-2 109.3.
For S=C(NCc1ccccc1)Nc1cccc2ccccc12 the results were PrP UTR inh inactive, PrPC TRFRET inactive, Y pestis TopoI inactive, GDH-TPI counter-1 inactive, Mtb hypoxia inh inactive and Mtb FBA inh inactive.
CC(=O)Nc1ccccc1NC(=O)CC(C)=NNC(=O)C1CCCCC1 was read as Mtb hypoxia inh inactive.
Screening O=C1NC(c2cccc3ccccc23)Nc2ccccc21 (stereo unspecified) returned PrP UTR inh inactive, PrPC TRFRET inactive, Y pestis TopoI inactive, GDH-TPI counter-1 inactive, Mtb FBA inh 29, Mtb FBA confirm 37 and GDH-TPI counter-2 32.
`COCCn1nnnc1CN(Cc1ccco1)Cc1cc2cc3c(cc2[nH]c1=O)OCO3` gave PrP UTR inh inactive, PrPC TRFRET inactive, Y pestis TopoI inactive, GDH-TPI counter-1 inactive, Mtb hypoxia inh inactive, Mtb FBA inh 48, Mtb FBA confirm active and GDH-TPI counter-2 active.
CCCCc1cc(=O)oc2cc(C)cc(OCC(=O)NCc3cccnc3)c12 was read as PrP UTR inh inactive, PrPC TRFRET inactive, Y pestis TopoI inactive, GDH-TPI counter-1 inactive, Mtb hypoxia inh inactive, Mtb FBA inh 46, Mtb FBA confirm inactive and GDH-TPI counter-2 13.
For COc1cc2ccnc(C=NO)c2cc1OC the results were PrPC TRFRET inactive, Y pestis TopoI inactive, GDH-TPI counter-1 inactive, Mtb FBA inh 42, Mtb FBA confirm 122 and GDH-TPI counter-2 95.
Cc1ccc2c(c1)c1c3n2CCNC3CCC1 (stereo unspecified) was read as PrP UTR inh inactive, PrPC TRFRET inactive, Y pestis TopoI inactive, GDH-TPI counter-1 inactive, Mtb hypoxia inh inactive, Mtb FBA inh 81!, Mtb FBA confirm 44 and GDH-TPI counter-2 37.
`COc1ccc2nccc(C(N)=O)c2c1` gave PrP UTR inh inactive, PrPC TRFRET inactive, Y pestis TopoI inactive, GDH-TPI counter-1 inactive, Mtb hypoxia inh inactive, Mtb FBA inh 49, Mtb FBA confirm 43 and GDH-TPI counter-2 28.
`COC(=O)c1ccccc1-c1ccc(C=O)o1` gave PrP UTR inh inactive, PrPC TRFRET inactive, Y pestis TopoI inactive, GDH-TPI counter-1 inactive, Mtb hypoxia inh inactive and Mtb FBA inh inactive.
COc1ccc(C2SCC(=O)N2c2c(C)n(C)n(-c3ccccc3)c2=O)cc1OC (stereo unspecified) was read as PrP UTR inh inactive, PrPC TRFRET inactive, Y pestis TopoI inactive, GDH-TPI counter-1 inactive, Mtb hypoxia inh inactive, Mtb FBA inh 47, Mtb FBA confirm 58 and GDH-TPI counter-2 45.
Cc1ccc(C=NNC(=O)c2nnn(-c3nonc3N)c2C)o1 was read as Mtb hypoxia inh inactive.
For COc1ccc(S(=O)(=O)N2CCN(C(=O)c3cccs3)CC2)cc1 the results were PrP UTR inh inactive, PrPC TRFRET inactive, Y pestis TopoI inactive, GDH-TPI counter-1 inactive, Mtb FBA inh 79, Mtb FBA confirm active and GDH-TPI counter-2 172.
CC(=O)c1sc(NN=Cc2ccc(N(C)C)cc2)nc1C was read as Mtb hypoxia inh inactive.
Screening COc1ccc2nc(C)cc(C(=O)O)c2c1 returned PrP UTR inh inactive, PrPC TRFRET inactive, Y pestis TopoI inactive, GDH-TPI counter-1 inactive, Mtb hypoxia inh inactive, Mtb FBA inh 79, Mtb FBA confirm inactive, GDH-TPI counter-2 inactive and GDH-TPI DR 2.3.
For CN(C)c1ccc(C=c2c3ccccc3n3c2cc(-c2ccccc2)[n+]3C)cc1 the results were PrP UTR inh inactive, PrPC TRFRET inactive, Y pestis TopoI inactive, GDH-TPI counter-1 inactive and Mtb FBA inh inactive.
For COc1ccccc1N1CCN(N=Cc2ccc(Cl)c([N+](=O)[O-])c2)CC1 the results were Mtb hypoxia inh inactive.
For Cc1ccc(CN2CCN(N=C/C(Br)=C/c3ccccc3)CC2)cc1 the results were Mtb hypoxia inh inactive.
Screening O=C(c1cccn2c(=O)c3cc(Cl)ccc3nc12)N1CCC2(CC1)OCCO2 returned PrP UTR inh inactive, PrPC TRFRET inactive, Y pestis TopoI inactive, GDH-TPI counter-1 inactive, Mtb hypoxia inh inactive, Mtb FBA inh 34, Mtb FBA confirm 46 and GDH-TPI counter-2 39.
For O=C1c2ccccc2NC(c2ccccc2)N1Cc1ccco1 (stereo unspecified) the results were PrP UTR inh inactive, PrPC TRFRET inactive, Y pestis TopoI inactive, GDH-TPI counter-1 inactive, Mtb hypoxia inh inactive, Mtb FBA inh 51, Mtb FBA confirm inactive and GDH-TPI counter-2 inactive.
`CCCCc1cc(=O)oc2c(C)c(OCc3nn[nH]n3)ccc12` gave PrP UTR inh inactive, PrPC TRFRET inactive, Y pestis TopoI inactive, GDH-TPI counter-1 inactive, Mtb hypoxia inh inactive, Mtb FBA inh 28, Mtb FBA confirm 59 and GDH-TPI counter-2 43.
COc1ccccc1Nc1nc(NCCO)nc(N)c1[N+](=O)[O-] was read as PrPC TRFRET inactive, Y pestis TopoI inactive, GDH-TPI counter-1 inactive and Mtb FBA inh inactive.
For c1ccc(-c2cc(-c3nc4ccccc4[nH]3)c3ccccc3n2)cc1 the results were PrP UTR inh inactive, PrPC TRFRET inactive, Y pestis TopoI inactive, GDH-TPI counter-1 inactive, Mtb hypoxia inh inactive, Mtb FBA inh 60, Mtb FBA confirm 69 and GDH-TPI counter-2 71.
For COc1cccc(C=NNc2ccc(S(=O)(=O)O)cc2)c1O the results were Mtb hypoxia inh inactive.

Screens: PubChem, several laboratories
